# Screens (PubChem BioAssay)
# Shown are actives, neighbours in structure and some others; about 6.7% of the full set was active somewhere.
# GDH-TPI inh: inhibits GDH-TPI coupling enzymes, artifact for Mtb FBA screen; GDH-TPI coupled enzyme counterscreen, NADH absorbance; inhibition, % at 4.8 µM; actives 1.2% (n = 360,000); AID 588335; in the data active = inhibition above about 30%;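 note: 0% = DMSO wells and 100% = wells lacking the enzyme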
# BoNT-F LC inh: BoNT F light chain protease inhibition; Multiplex microsphere protease cleavage assay, flow cytometry; AID 588497; inhibition, % at 10 µM; actives 0.22% (n = 360,000); in the data active = inhibition above about 35%, passing the limit was not always enough; inconclusive = no clear call, values can overlap the other calls; note: plate controls were buffer without enzyme for full effect and enzyme alone for no effect
# Mtb FBA inh: Mtb fructose-bisphosphate aldolase inhibition; P9WQA3; purified M. tuberculosis FBA, fluorescence read-out; actives 2.3% (n = 360,000); inhibition, % at 1 µM; AID 588726; in the data active = inhibition above about 27%;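 note: 0% = vehicle and 100% = reference inhibitor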
# Anthrax LF prot: blocks Bacillus anthracis lethal factor protease; P15917; multiplex microsphere protease cleavage assay, LF; inhibition, % at 10 µM; actives 0.12% (n = 360,000); AID 588501; note: plate controls were buffer without enzyme for full effect and enzyme alone for no effect
# Target sequence (P15917 whole entry, looked up): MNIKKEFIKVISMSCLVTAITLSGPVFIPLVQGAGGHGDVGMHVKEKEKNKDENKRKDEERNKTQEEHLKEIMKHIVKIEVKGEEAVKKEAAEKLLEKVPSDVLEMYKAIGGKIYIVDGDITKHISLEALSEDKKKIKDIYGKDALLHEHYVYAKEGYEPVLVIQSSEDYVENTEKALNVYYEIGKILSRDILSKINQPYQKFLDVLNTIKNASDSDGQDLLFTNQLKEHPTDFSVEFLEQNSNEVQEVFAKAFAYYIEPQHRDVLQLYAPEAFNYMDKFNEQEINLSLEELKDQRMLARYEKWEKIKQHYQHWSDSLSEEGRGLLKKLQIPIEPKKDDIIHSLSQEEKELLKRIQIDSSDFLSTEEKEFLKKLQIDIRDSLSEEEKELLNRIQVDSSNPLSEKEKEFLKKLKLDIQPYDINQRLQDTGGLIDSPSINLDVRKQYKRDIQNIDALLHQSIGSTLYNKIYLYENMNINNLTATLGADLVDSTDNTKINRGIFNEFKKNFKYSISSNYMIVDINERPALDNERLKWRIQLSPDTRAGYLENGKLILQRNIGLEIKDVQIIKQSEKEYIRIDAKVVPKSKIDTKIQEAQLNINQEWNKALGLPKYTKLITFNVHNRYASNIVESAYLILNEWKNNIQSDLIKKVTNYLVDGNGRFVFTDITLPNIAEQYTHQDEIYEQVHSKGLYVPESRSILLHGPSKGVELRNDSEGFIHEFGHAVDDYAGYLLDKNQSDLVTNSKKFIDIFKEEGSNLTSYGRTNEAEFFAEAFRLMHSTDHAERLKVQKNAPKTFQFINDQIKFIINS
# Autofluor counter: compound fluorescence in toxin protease inhibitor counterscreen. compound autofluorescence counterscreen, microsphere flow cytometry; active compounds read high. fluorescence intensity (concentration not given with the values). actives 3.1% (n = 360,000). AID 624483; in the data active = fluorescence intensity above about 16000; inconclusive = no clear call, values can overlap the other calls
# BoNT A protease: BoNT A light chain protease inhibition. multiplex microsphere protease substrate cleavage, flow cytometry. inhibition, % at 10 µM. AID 588499. actives 0.17% (n = 360,000); note: plate controls were buffer without enzyme for full effect and enzyme alone for no effect
# Numbers without * were called inactive; ? = inconclusive; nt = no result shown; + = active, no number. Cut-off read from the data, not from the text of the source, unless noted: active = inhibition above about 30%; inconclusive = no clear call, values can overlap the other calls; inactive = below that.
SMILES,GDH-TPI inh,BoNT-F LC inh,Mtb FBA inh,Anthrax LF prot,Autofluor counter,BoNT A protease
COC(=O)c1[nH]c2ccc(Cl)cc2c1NC(=O)C1CC1,17.3,-4.0,26.7,2.5,3504,1.3
C=CCNCCOCCOc1ccc(C)cc1[N+](=O)[O-],-5.1,1.5,-0.9,-2.7,21806*,1.3
CCOC(=O)C1=NN(c2ccccc2C)C2=NC(C)=C(C(=O)OC)C(c3cccs3)N12 (stereo not drawn),3.2,5.5,-3.8,-10.3,17523*,6.6
COC(=O)c1ccc(-c2ccc(/C=N/NC(=O)Cc3nnc(N)s3)o2)cc1,36.6*,?,27.6*,-2.4,4074,?
CCc1nc2ccc(C(=O)N3CCN(S(=O)(=O)CC)CC3)cn2c1N(C)C(=O)C1CCCCC1,-1.3,2.5,1.5,0.0,4109,-0.5
CC1CCCCN1c1cc(C#N)c(C#N)cc1[N+](=O)[O-] (stereo not drawn),11.0,-22.5,-1.9,-2.9,7974,-1.9
Cc1ccc(NCCC(=O)c2ccc(Cl)c(Cl)c2)cc1,6.6,-2.8,2.0,-0.1,23171*,?
Cc1cnn(CCC(=O)NNC(=S)Nc2ccccc2)c1,-6.8,-0.8,-2.2,-0.2,22734*,-0.8
CCOC(=O)/C(C#N)=C/Nc1ccccc1OC,43.8*,0.7,-13.4,-4.6,3084,0.6
O=[n+]1c2c(n([O-])c3ccccc31)CCCC2,13.1,2.2,1.0,-0.5,16483*,0.3
COC(=O)Cc1cc(=O)oc2cc(OC)ccc12,14.6,-1.5,118.5*,-3.3,7866,-1.8
CCn1c(C)nc2cc(C(=O)N/N=C/c3ccc(N4CCOCC4)cc3)ccc21,34.3*,13.5,4.0,-3.4,?,3.9
CCOc1ccc(-n2nc(C(=O)NC3CCCCC3)c3ccccc3c2=O)cc1,5.9,6.5,1.3,0.4,5274,0.6
Cn1c(=O)c2[nH]c(-c3ccc(S(=O)(=O)O)cc3)nc2n(C)c1=O,42.0*,-3.9,nt,2.3,5924,-0.3
Cc1cc(Cl)ccc1OCCCC(=O)N1CCN(C(=O)c2ccco2)CC1,13.3,8.2,0.4,-3.9,21790*,3.4
Nc1nc(N)c2cc(Sc3ccc4ccccc4c3)ccc2n1,6.1,nt,9.2,nt,nt,nt
CCOC(=O)C(=CNc1ccc(S(N)(=O)=O)cc1)C(=O)OCC,40.5*,-4.8,-0.8,-13.1,4162,-0.2
COc1ccc(OC)c(NC(=O)c2cnc3n(c2=O)CCS3)c1,23.2,-1.6,-0.3,-3.0,5500,-0.3
Cc1ccccc1Oc1nc2c(C)cccn2c(=O)c1/C=C(\C#N)C(=O)NC1CCS(=O)(=O)C1 (stereo not drawn),10.0,24.0,34.3*,-1.0,2946,-1.0
N#Cc1ccc(C(=O)CSc2nnc(-c3ccc(C(F)(F)F)cn3)s2)cc1,-4.9,?,-0.2,-5.8,4273,?
O=c1oc2ccccc2cc1-c1csc(NN=C2CCCC2)n1,16.2,1.3,5.7,-0.3,2571,1.4
Fc1cccc2sc(N3CCCCC3)nc12,1.4,9.4,-8.8,2.8,4070,-0.2
COCCCN1C(=O)C(=O)/C(=C(/O)c2ccccc2)C1c1ccc(N(C)C)cc1 (stereo not drawn),12.2,-4.2,4.5,1.0,11458,-0.4
CN(CCCN1CCCCC1)C(=O)CCc1nnc(C2CCCCC2)o1,-3.5,6.9,1.2,-4.0,4892,0.2
Cc1cn(CC(=O)NCc2ccc3c(c2)OCO3)c(=O)[nH]c1=O,-7.5,1.8,0.7,9.5,3851,-0.4
SMILES,GDH-TPI inh,BoNT-F LC inh,Mtb FBA inh,Anthrax LF prot,Autofluor counter,BoNT A protease
CC(=O)/C(N=Nc1cccc(C(F)(F)F)c1)=C(\C)O,15.3,-0.9,1.2,-2.2,4434,-0.4
Oc1ccc(/C=C/c2ccc3ccccc3n2)cc1,16.2,-7.0,10.5,-3.1,4401,-1.4
CCOC(=O)C(C#N)=CN1CCNc2ccccc21,31.0*,3.4,2.2,-5.4,3684,0.1
CN1CCN(Cc2c(O)ccc3c(=O)c(Oc4ccccc4Cl)c(C(F)(F)F)oc23)CC1,12.9,-3.6,-1.5,-5.8,5783,-0.9
COC(=O)c1nc(-n2nc(C)cc2C)ccc1Cl,15.5,-5.6,2.4,-3.8,8336,-0.6
O=C(Nc1ccccc1NC(=O)NC1CCCCC1)NC1CCCCC1,10.5,-3.3,3.1,-2.1,16874*,?
Cc1cccc(-n2nnnc2SCn2nnc3ccccc3c2=O)c1,3.9,5.4,0.6,-13.8,20246*,3.7
Oc1ccc(C=Nc2ccccc2-c2nc3ccccc3[nH]2)c(O)c1,32.6*,-7.9,166.1*,-3.8,2444,-0.2
Cc1cc(=O)oc2cc(OC(C(=O)O)c3ccccc3)ccc12 (stereo not drawn),24.1,10.4,17.1,-6.3,2828,0.1
COc1ccccc1N1CCN(Cc2ccc(Br)cc2)CC1,-12.9,6.2,-5.8,-8.3,3715,-3.3
C=CCn1c(=O)c2ccccc2n2c(=S)[nH]nc12,0.6,-28.4,3.2,-5.4,3695,-3.2
COc1ccc(-c2cc3nc(C)c(CCC(=O)NCc4ccco4)c(C)n3n2)c(OC)c1,3.6,-0.4,17.9,-0.6,20470*,-0.6
CC1(C2CC2)NC(=O)NC1=O (stereo not drawn),5.4,-0.3,-1.6,-1.8,2565,0.6
Cc1ccc(S(=O)(=O)n2ccc3cccnc32)cc1,-8.2,3.3,-2.2,0.4,4525,-0.6
CCN(CC)S(=O)(=O)c1ccc2oc(SCc3ccc(F)cc3)nc2c1,0.6,-11.1,0.6,-3.6,2924,-0.6
CCOC(=O)C1CCCN(Cc2ccc3c(c2)OCO3)C1 (stereo not drawn),1.5,-4.5,-0.9,-0.9,16327*,-0.3
Cn1c(NC(=O)/C=C/c2ccco2)cc(=O)n(C)c1=O,31.0*,-3.3,-3.5,-0.8,2589,-0.8
COc1cccc(NC(=O)c2oc3ccccc3c2NC(C)=O)c1,17.7,8.6,-2.6,0.2,7481,1.3
Cc1ccc(C=NNC(=O)c2cc(-c3cccnc3)nc3ccccc23)o1,34.4*,-5.4,-0.3,-2.4,3074,0.2
COc1cc(/C=N/NC(=O)c2cnn3c(C)cc(-c4ccccc4)nc23)ccc1O,36.8*,17.3,-1.8,2.9,4782,-0.4
COc1cc(C=O)ccc1Oc1ccc(S(=O)(=O)N2CCOCC2)cc1[N+](=O)[O-],9.9,-7.8,0.7,-5.7,4256,-0.1
O=C(CCC(=O)OCc1ccc(Cl)cc1)Nc1cccc([N+](=O)[O-])c1,4.4,-0.7,0.1,-11.8,9527,-0.6
COc1ccc(-c2csc(NC(=S)NC(=O)c3ccc(S(=O)(=O)N(C)C)cc3)n2)cc1OC,8.0,2.9,1.4,-1.8,5476,0.0
COc1ccccc1N(CC(=O)Nc1ccccc1C(=O)NC(C)C)S(C)(=O)=O,-8.2,-5.6,-0.7,-3.6,2893,0.7
CCCCC(C)Sc1nc2c([nH]1)c(=S)n(C)c(=O)n2C (stereo not drawn),30.7*,-3.7,-2.8,-6.8,4295,0.2
NC(=O)c1ccccc1NC(=O)NC1CCCCC1,7.8,-1.0,-1.9,-3.3,22128*,?
CN(C)/C=C1/C=C(c2ccccc2)OC1=O,33.3*,-12.7,1.5,-4.9,11340,-1.0
CN(C)CCCNc1nc(N)c([N+](=O)[O-])c(NCCO)n1,38.2*,5.6,-2.8,6.8,5203,0.7
O=C(Cn1nnc(-c2ccc(CN3CCOCC3)cc2)n1)N1CCCc2ccccc21,2.6,2.1,-6.1,-0.2,22876*,0.3
CC1(C)CC(=O)c2sc(NC(=O)C3CC3)nc2C1,12.2,-6.2,-0.9,-3.6,5400,-0.4
